Screening results: PubChem BioAssay, The Scripps Research Institute Molecular Screening Center
Most compounds without a hit are left out; they make up all but 3.5% or so of the library.
FBW7 activator: human FBW7 E3 ligase activation, primary screen | Q969H0 | AlphaScreen FBW7–phospho-cyclin E peptide binding, activator screen | normalized activity (activation), % at 26.1 µM | actives 0.13% (n = 650,000) | AID 1259310; in the data active means normalized activity above about 1.9%;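 further: purified mutant Fbw7 with reduced substrate affinity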
TEAD-YAP block: TEAD-YAP interaction inhibition. inhibition, % at 9.12 µM. AID 1259422. HEK-TIYL cells, TEAD-Gal4/YAP UAS-luciferase luminescence. actives 1.4% (n = 640,000); in the data active means inhibition above about 32%;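 further: 0% = median of test compound wells and 100% = reference inhibitor wells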
MITF primary: human MITF inhibition, primary screen; O75030; AlphaScreen MITF homodimerization, bead proximity signal; inhibition, % at 2.6 µM; actives 0.91% (n = 650,000); in the data active means inhibition above about 50%;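 further: 0% = vehicle wells with protein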
Target sequence (O75030 whole entry, looked up): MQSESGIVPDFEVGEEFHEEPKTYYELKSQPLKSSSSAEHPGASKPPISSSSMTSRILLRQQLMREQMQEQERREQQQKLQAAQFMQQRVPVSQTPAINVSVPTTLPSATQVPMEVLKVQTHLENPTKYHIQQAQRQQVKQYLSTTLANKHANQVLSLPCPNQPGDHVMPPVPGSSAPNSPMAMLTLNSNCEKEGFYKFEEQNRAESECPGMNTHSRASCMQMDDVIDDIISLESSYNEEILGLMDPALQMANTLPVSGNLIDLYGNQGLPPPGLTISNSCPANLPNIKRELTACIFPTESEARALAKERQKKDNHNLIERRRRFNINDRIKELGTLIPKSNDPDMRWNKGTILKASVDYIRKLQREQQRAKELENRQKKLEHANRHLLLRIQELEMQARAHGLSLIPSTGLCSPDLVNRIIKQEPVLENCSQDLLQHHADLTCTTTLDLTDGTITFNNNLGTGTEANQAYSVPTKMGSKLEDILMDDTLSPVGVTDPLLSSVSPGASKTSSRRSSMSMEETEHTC
GPR151 ag: human GPR151 activation; Q8TDV0; PathHunter beta-arrestin GPR151 cells, luminescence; activation, % at 11.2 µM; actives 1% (n = 650,000); AID 1508602; in the data active means activation above about 4.9%;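 further: 0% = median of compound wells and 100% = cells with positive control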
Active calls of the source: *.

SMILES	FBW7 activator	TEAD-YAP block	MITF primary	GPR151 ag
COc1cc(N2CCOCC2)ccc1Nc1cc(Nc2ccccc2C(=O)N(C)C)c(C(F)(F)F)cn1	0	-1	27	0
O=C(CN1C(=O)C2C3C=CC(C3)C2C1=O)N1CCN(c2ccc(F)cc2)CC1 (centres undefined)	0	-5	6	0
COc1ccc(Nc2nc(Cl)c(C(F)(F)F)c(Cl)c2Cl)cc1	0	-2	13	2
O=C1/C(=C/c2cn[nH]c2-c2ccccc2)SC(=Nc2ccccc2)N1c1ccccc1	0	9	-4	1
Nc1nonc1-c1nc2ccccc2n1CC(=O)N/N=C/c1ccncc1	0	53*	0	1
COc1ccc(-c2nsc3c(N4CCCCC4C)ncnc23)cc1 (centres undefined)	0	93*	10	-1
Cc1ccc(C)c(C(Nc2ccccn2)c2ccc3cccnc3c2O)c1 (centres undefined)	-1	76*	13	-1
C=CCNC(=S)NNc1nc(Nc2ccccc2)nc(N2CCCCC2)n1	0	34*	15	1
COc1ccccc1N1CCN(c2c(-c3ccccc3)c(=O)c2=O)CC1	0	67*	-4	-2
O=C(Nc1ccc(S(=O)(=O)N2CCCCC2)cc1)c1ccc(CN2CCc3ccccc3C2)cc1	1	65*	17	1
CC(NCCc1ccc(O)cc1)C(O)c1ccc(O)cc1 (centres undefined)	0	0	-3	0
O=C(Cc1cccc(Cl)c1)NCC1CCC2(CCN(C(=O)c3ccncc3)CC2)O1 (centres undefined)	0	6	-4	1
NC(=O)c1ccccc1OCC(=O)Nc1cccc(C(F)(F)F)c1	0	-70	-1	0
Cc1ccc(-n2nc3cc(C)c(N)cc3n2)cc1	0	37*	-11	-1
COC(=O)c1ccc(Nc2cc(C)nc3ccc(OC)cc23)cc1	0	36*	20	-2
Nc1c(C(=O)c2ccc(F)cc2)sc2nc(-c3ccccc3)cc(-c3ccccc3)c12	0	3	-4	1
Cc1ccnc(NC(=O)C(CC(C)C)N2Cc3ccccc3C2=O)c1 (centres undefined)	0	8	-6	0
O=C1CCCN1CCn1cnc2c(NCCN3CCOCC3)nc(N3CCN(Cc4ccc5c(c4)OCO5)CC3)nc21	0	8	5	2
COC(=O)CC[C@H]1CN(Cc2cc(C)c(OC)cc2C)CC[C@H]1N1CCOCC1	1	12	4	2
C[C@H]1[C@@H](OC(=O)CCC(=O)O)O[C@@H]2OC3(C)CC[C@H]4[C@H](C)CC[C@@H]1[C@@]24OO3	0	82*	-1	0
CC(=O)NC(C(=O)OCc1cnc(-c2ccccc2)s1)C(C)C (centres undefined)	0	59*	4	-7
CCOC(=O)c1[nH]c(C)c(C(=O)N2CCc3ccccc32)c1C	0	49*	-4	0
O=C1[C@@H]2CCCN2C(=O)[C@H]2CN(Cc3ccccc3Cl)CCN12	0	37*	6	1
O=C(Nc1cccc(C(F)(F)F)c1)c1ccc(C(=O)Nc2cccc(C(F)(F)F)c2)cc1	0	-16	1	1
COc1cccc(/C=N\Nc2cc(C)c3ccccc3n2)c1OC	0	60*	3	4
SMILES	FBW7 activator	TEAD-YAP block	MITF primary	GPR151 ag
Cc1sc2ncnc(SCc3cc([N+](=O)[O-])cc4c3OCOC4)c2c1C	0	1	3	-1
O=C(NCc1ccccc1)c1ccc(CN2CCC(Cc3ccccc3)CC2)cc1	0	3	4	-1
CC(C)n1cnc2c(NCc3nc4ccccc4[nH]3)nc(Nc3ccc4ncccc4c3)nc21	0	40*	13	-1
COc1cccc(N2C(=O)/C(=C/C=C/c3ccco3)C(=O)NC2=S)c1	1	6	57*	-2
CC(CCc1ccccc1)Nc1ncnc2sccc12 (centres undefined)	0	51*	8	2
O=C(Nc1ccc(C(O)(C(F)(F)F)C(F)(F)F)cc1)C(F)(F)F	1	2	17	0
CCOC(=O)c1c(NC(=O)c2ccc(OC)cc2)sc(C(=O)Nc2ccc(OC)cc2)c1C	0	5	15	0
Cc1ccccc1CSc1nc2ccsc2c(=O)n1Cc1ccccc1	0	2	0	-1
Clc1nc2ncccc2nc1-c1ccccc1	0	41*	-7	1
Cc1nc(NC(=O)c2cc3ccccc3o2)ccc1I	0	-14	19	-2
COc1ccc(NC(=O)c2c(Cl)nc(Cl)c([N+](=O)[O-])c2Cl)cc1	0	85*	-2	3
COc1ccc(C(=O)Nc2ccccc2)cc1S(=O)(=O)N1CCCc2ccccc21	0	19	32	-1
COc1cc(Br)cc(/C=N/NC(=O)c2cccc(Br)c2)c1O	0	35*	-13	-1
Clc1ccc(COc2ccccc2CNn2cnnc2)cc1	0	5	7	0
CCN(CC)CCCNC(=O)CCCNC(=O)Cn1cnc2sc3c(c2c1=O)CCCC3	0	-3	-6	1
